Results published in PubChem BioAssay (NCATS).
Results filed as inconclusive are left out. Where a call stands in place of a potency, no number is given. Values without a mark were called inactive. Calls of active or inactive are those of the source. Calls follow the shape of the dose curve; as a rule, active = well fitted curve in the direction sought with a large enough effect; inconclusive = small, poorly fitted or top-dose-only effect, or another doubt; inactive = no such curve, though single readings can be large; an effect the other way counts as inactive or inconclusive.

How the values were obtained:
[1] = test system: Es-2; test: Primary qHTS to identify gynecologic anti-cancer compounds using libraries of approved drugs and bioactive compounds (AID 1345084); conditions: Gynecologic cancer cell panel viability, ATPlite luminescence, 48 h; series mostly up to 57.5 µM; also: nearly all actives have a fitted effect of over 55% in size
Method in brief: (§1)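 Measured: luminescence after ATPlite addition (15 min, RT). Exposure: 48 h, 37 C, 5% CO2.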

[2] = test system: HeLa; test: as above; conditions: Gynecologic cancer cell panel viability, ATPlite luminescence, 48 h; series mostly up to 57.5 µM
Method in brief: as §1

[3] = test system: Hek293T; test: as above; conditions: Gynecologic cancer cell panel viability, ATPlite luminescence, 48 h, control line for the selectivity index; series mostly up to 57.5 µM
Method in brief: as §1

[4] = test system: JEG-3; test: as above; conditions: Gynecologic cancer cell panel viability, ATPlite luminescence, 48 h; series mostly up to 57.5 µM
Method in brief: as §1

[5] = test system: OV90; test: as above; conditions: Gynecologic cancer cell panel viability, ATPlite luminescence, 48 h; series mostly up to 57.5 µM
Method in brief: as §1

[6] = test system: PA-1; test: as above; conditions: Gynecologic cancer cell panel viability, ATPlite luminescence, 48 h; series mostly up to 57.5 µM
Method in brief: as §1

[7] = test system: SKOV3; test: as above; conditions: Gynecologic cancer cell panel viability, ATPlite luminescence, 48 h; series mostly up to 57.5 µM
Method in brief: as §1

[8] = test system: Tov-21-G; test: as above; conditions: Gynecologic cancer cell panel viability, ATPlite luminescence, 48 h; series mostly up to 57.5 µM
Method in brief: as §1

[9] = test system: Tov112D; test: as above; conditions: Gynecologic cancer cell panel viability, ATPlite luminescence, 48 h; series mostly up to 57.5 µM
Method in brief: as §1

[10] = Drug repurposing screens with cells derived from glioblastoma tumor samples (AID 1345199); conditions: GBM patient neurospheres viability, ATP luminescence, 48 h; also: nearly all actives have a fitted effect of over 40% in size; also: potency is read from the fitted curve at half-maximal effect
Method in brief: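 Four patient lines of CD133+ GBM neurospheres were screened at several concentrations; hits were retested in those lines plus three slower-growing GBM lines, using 48-hour treatment and ATP-based viability.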

[11] = at 45.9 µM (top of the series), tumour line B
[12] = at 45.9 µM (top of the series), tumour line D
[13] = at 46 µM (top of the series), tumour line A
[14] = at 46.1 µM (top of the series), tumour line C
[15] = at 20 µM (top of the series), tumour line C
[16] = at 21.2 µM (top of the series), tumour line B
[17] = at 21.2 µM (top of the series), tumour line D
[18] = at 21.3 µM (top of the series), tumour line A

| SMILES | Potency [1] | Potency [2] | Potency [3] | Potency [4] | Potency [5] | Potency [6] | Potency [7] | Potency [8] | Potency [9] | activity, negative = cell killing [10, 11] [%] | activity, negative = cell killing [10, 12] [%] | activity, negative = cell killing [10, 13] [%] | activity, negative = cell killing [10, 14] [%] | activity, negative = cell killing [10, 15] [%] | activity, negative = cell killing [10, 16] [%] | activity, negative = cell killing [10, 17] [%] | activity, negative = cell killing [10, 18] [%] | Potency ([10]; tumour line A) |
| --- | --- | --- | --- | --- | --- | --- | --- | --- | --- | --- | --- | --- | --- | --- | --- | --- | --- | --- |
| CC1CCc2c(N3CCC(O)CC3)c(F)cc3c(=O)c(C(=O)O)cn1c23 (stereo unspecified) | inactive | inactive | inactive | inactive | inactive | inactive | inactive | inactive | inactive | 9.87 | -25.4 | -14.1 | -16 | – | – | – | – | – |
| Cc1c(-c2ccccc2)oc2c(C(=O)OCCN3CCCCC3)cccc2c1=O | inactive | inactive | inactive | inactive | inactive | inactive | inactive | inactive | inactive | – | – | – | – | 10.4 | -10.2 | -18.3 | -8.03 | – |
| CC(C)(C)NCC(O)COc1cccc2c1C[C@H](O)[C@H](O)C2 (stereo partly specified) | inactive | inactive | inactive | inactive | inactive | inactive | inactive | inactive | inactive | – | – | – | – | -4.25 | -2.25 | -3.22 | -16.2 | – |
| CCN1CCCC(OC(=O)C(c2ccccc2)c2ccccc2)C1 (stereo unspecified) | inactive | inactive | inactive | inactive | inactive | inactive | inactive | inactive | inactive | – | – | – | – | -5.6 | -12.3 | -10.7 | – | 8.91 µM (active) |
| NCCNC(=O)c1ccc(Cl)cn1 | inactive | inactive | inactive | inactive | inactive | inactive | inactive | inactive | inactive | -0.687 | -7.85 | -29.4 | -12.2 | – | – | – | – | – |
| C=C[C@H]1CN2CC[C@H]1C[C@@H]2[C@@H](O)c1ccnc2ccc(OC)cc12 | inactive | inactive | inactive | inactive | inactive | inactive | inactive | inactive | inactive | -7.35 | -6.69 | – | 11.9 | – | – | – | – | 12.6 µM (active) |
| CCCCCCCCCCCCSCCOCCO | inactive | inactive | inactive | inactive | inactive | inactive | inactive | inactive | inactive | -1.92 | -19.1 | – | 9.86 | – | – | – | – | 35.5 µM (active) |
| CC(=O)Oc1ccc(C)cc1 | inactive | inactive | inactive | inactive | inactive | inactive | inactive | inactive | inactive | -11.7 | -7.35 | -28.8 | -10.6 | – | – | – | – | – |
| OC1C(O)C(O)C(O)C(O)C1O (stereo unspecified) | inactive | inactive | inactive | inactive | inactive | inactive | inactive | inactive | inactive | -13.8 | -13.1 | -17.2 | -1.34 | – | – | – | – | – |
| CCN(CC)CCNC(=O)COc1ccc(OC)cc1 | inactive | inactive | inactive | inactive | inactive | inactive | inactive | inactive | inactive | -17.2 | -10.2 | -59 | -17.2 | – | – | – | – | – |
| COC(=O)C(c1ccccc1Cl)N1CCc2sccc2C1 (stereo unspecified) | inactive | inactive | inactive | inactive | inactive | inactive | inactive | inactive | inactive | -13.2 | -12.6 | – | 2.17 | – | – | – | – | 28.2 µM (active) |
| CCOC(=O)[C@H](CCc1ccccc1)N[C@@H](C)C(=O)N1[C@H](C(=O)O)C[C@@H]2CCC[C@@H]21 | inactive | inactive | inactive | inactive | inactive | inactive | inactive | inactive | inactive | -17.1 | 6.01 | – | -13.2 | – | – | – | – | – |
| Cc1ncc(CO)c(C=O)c1O | inactive | inactive | inactive | inactive | inactive | inactive | inactive | inactive | inactive | 6.81 | -6.02 | -26.4 | 7.46 | – | – | – | – | – |
| CCCN(CCC)S(=O)(=O)c1ccc(C(=O)O)cc1 | inactive | inactive | inactive | inactive | inactive | inactive | inactive | inactive | inactive | -5.41 | 6.49 | -4.85 | -7.91 | – | – | – | – | – |
| COc1ccc(CCN(C)CCCN2CCc3cc(OC)c(OC)cc3CC2=O)cc1OC | inactive | inactive | inactive | inactive | inactive | inactive | inactive | inactive | inactive | -2.1 | -12.6 | – | -18 | – | – | – | – | 28.2 µM (active) |
| CCOCCn1c(N2CCCN(C)CC2)nc2ccccc21 | inactive | inactive | inactive | inactive | inactive | inactive | inactive | inactive | inactive | -14.8 | -9.28 | – | -16 | – | – | – | – | 17.8 µM (active) |
| OCCOCCN1CCN(C2=Nc3ccccc3Sc3ccccc32)CC1 | inactive | inactive | inactive | inactive | inactive | inactive | inactive | inactive | inactive | -22.8 | -20.3 | – | 1.64 | – | – | – | – | 11.2 µM (active) |
| COc1cc(C(=S)N2CCOCC2)ccc1O | inactive | inactive | inactive | inactive | inactive | inactive | inactive | inactive | inactive | -7.92 | 6.32 | -27.5 | -22.1 | – | – | – | – | – |
| O=C(O)CCNC(=O)c1ccccc1 | inactive | inactive | inactive | inactive | inactive | inactive | inactive | inactive | inactive | -3.69 | -10.8 | -25.4 | -11.5 | – | – | – | – | – |
| O=C(CN1CCN(Cc2ccc3c(c2)OCO3)CC1)N1c2ccccc2Sc2ccccc21 | inactive | inactive | inactive | inactive | inactive | inactive | – | inactive | inactive | – | – | – | – | – | – | – | – | – |
| NCCNc1cccc2ccccc12 | inactive | inactive | inactive | inactive | inactive | inactive | inactive | inactive | inactive | -17.3 | -24.3 | – | -28 | – | – | – | – | 20 µM (active) |
| CCCCCCCCCCCCCC(=O)OC(C)C | inactive | inactive | inactive | inactive | inactive | inactive | inactive | inactive | inactive | 8.22 | -15.3 | -17.4 | 3.73 | – | – | – | – | – |
| CC[N+](C)(CC)CCOC(=O)C(O)(c1ccccc1)C1CCCCC1 (stereo unspecified) | inactive | inactive | inactive | inactive | inactive | inactive | – | inactive | inactive | 4.51 | -27.2 | – | -9.68 | – | – | – | – | – |
| CCNC(=O)/C=C/c1cccc(Br)c1 | inactive | inactive | inactive | inactive | inactive | inactive | inactive | inactive | – | -10.7 | -16 | – | -17.6 | – | – | – | – | – |
| CCc1oc2ccccc2c1C(=O)c1cc(I)c(O)c(I)c1 | inactive | inactive | inactive | inactive | inactive | inactive | – | inactive | inactive | – | – | – | -3.24 | – | – | – | – | – |
